Source: PubChem BioAssay (EPA / NIEHS)
Active and inactive are the calls of the source. Rule for the calls: active = hit-call score of the fitted dose curve at least 0.9, where 1 is the maximum; inactive = score below 0.9.

How the values were obtained:
[1] = BSK_hDFCGF_SRB: Viability Assessment in the BioMAP Diversity Plus: hDFCGF Assay (AID 2283061); conditions: primary human foreskin fibroblasts;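 note: cells exposed to compound for 24 h before the read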
Outline: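 Primary human foreskin fibroblasts; 24 h post-dose; fixed 10% TCA, stained 0.1% SRB, A560 read; total protein as overt cytotoxicity measure; curves fit bidirectionally vs DMSO control.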

[2] = read-out: TIMP metallopeptidase inhibitor 1 (TIMP1), TIMP1 (gene 7076); assay: BSK_hDFCGF_TIMP1: BioMAP Diversity Plus: hDFCGF Assay for TIMP metallopeptidase inhibitor 1 (TIMP1) Biomarker Activity (AID 2283062); conditions: primary human foreskin fibroblasts; actives raise or lower the signal
Outline: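 ELISA readout of TIMP-1 from human dermal foreskin fibroblast cultures 24 h post-dosing. Curves were fitted in both directions against DMSO baseline, with SRB total-protein staining in parallel cultures as a cytotoxicity check.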

[3] = read-out: Monokine induced gamma interferon (MIG), CXCL9 (gene 4283); assay: BSK_hDFCGF_MIG: BioMAP Diversity Plus: hDFCGF Assay for Monokine induced gamma interferon (MIG) Biomarker Activity (AID 2283063); conditions: primary human foreskin fibroblasts; actives raise or lower the signal
Outline: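 Fibroblasts (human foreskin, primary) dosed, 24 h, MIG by ELISA; fit bidirectional vs DMSO.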

[4] = read-out: Matrix Metallopeptidase 1 (MMP1), MMP1 (gene 4312); assay: BSK_hDFCGF_MMP1: BioMAP Diversity Plus: hDFCGF Assay for Matrix Metallopeptidase 1 (MMP1) Biomarker Activity (AID 2283064); conditions: primary human foreskin fibroblasts; actives raise or lower the signal
Outline: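 MMP1 levels quantified by ELISA 24 h after dosing human dermal fibroblast cultures, with parallel SRB total-protein staining for overt cytotoxicity. Data fitted in both directions against DMSO baseline.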

[5] = read-out: Vascular cell adhesion molecule 1 (VCAM1), VCAM1 (gene 7412); assay: BSK_hDFCGF_VCAM1: BioMAP Diversity Plus: hDFCGF Assay for Vascular cell adhesion molecule 1 (VCAM1) Biomarker Activity (AID 2283065); conditions: primary human foreskin fibroblasts; actives raise or lower the signal;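 for AC50: VCAM-1 protein level quantified by ELISA after 24 h chemical exposure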
Outline: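 ELISA read-out of VCAM-1 on human skin fibroblasts, 24 h post-dose; gain or loss of signal fitted bidirectionally against DMSO baseline.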

[6] = read-out: Plasminogen activator inhibitor-1 (PAI1), SERPINE1 (gene 5054); assay: BSK_hDFCGF_PAI1: BioMAP Diversity Plus: hDFCGF Assay for Plasminogen activator inhibitor-1 (PAI1) Biomarker Activity (AID 2283066); conditions: primary human foreskin fibroblasts; actives raise or lower the signal
Outline: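 Human skin fibroblast cultures receive chemical for 24 h before PAI-1 is measured by ELISA; signal changes are fitted bidirectionally against DMSO-treated wells.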

[7] = read-out: Intercellular Adhesion Molecule 1 (ICAM1), ICAM1 (gene 3383); assay: BSK_KF3CT_ICAM1: BioMAP Diversity Plus: KF3CT Assay for Intercellular Adhesion Molecule 1 (ICAM1) Biomarker Activity (AID 2283067); conditions: primary human keratinocytes with fibroblasts; actives raise or lower the signal
Outline: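 ELISA readout of ICAM-1; KF3CT human skin co-culture (keratinocytes + foreskin fibroblasts), 24 h post-dose; gain/loss fit vs DMSO baseline.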

[8] = read-out: Interferon-gamma inducible Protein 10 (IP10), CXCL10 (gene 3627); assay: BSK_KF3CT_IP10: BioMAP Diversity Plus: KF3CT Assay for Interferon-gamma inducible Protein 10 (IP10) Biomarker Activity (AID 2283068); conditions: primary human keratinocytes with fibroblasts; actives raise or lower the signal
Outline: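 ELISA read-out of IP-10 after 24 h chemical dosing of human skin primary co-culture (keratinocytes, foreskin fibroblasts). Gain or loss of signal relative to DMSO, bidirectional curve fit.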

[9] = BSK_KF3CT_SRB: Viability Assessment in the BioMAP Diversity Plus: KF3CT Assay (AID 2283069); conditions: primary human keratinocytes with fibroblasts;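 note: total protein by sulforhodamine B staining as a cytotoxicity measure; read 24 h after compound addition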
Outline: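 Cytotoxicity was gauged by SRB staining (0.1% SRB, 10% TCA fixation, 560 nm) of parallel cultures at 24 h. The cells were primary human skin keratinocytes co-cultured with fibroblasts, and activity was fitted in both directions against DMSO.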

[10] = read-out: Interleukin-1 alpha (IL1a), IL1A (gene 3552); assay: BSK_KF3CT_IL1a: BioMAP Diversity Plus: KF3CT Assay for Interleukin-1 alpha (IL1a) Biomarker Activity (AID 2283070); conditions: primary human keratinocytes with fibroblasts; actives raise or lower the signal
Outline: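 IL-1a was detected by ELISA 24 h after chemical treatment of a co-culture of human skin keratinocytes and foreskin fibroblasts. Gain or loss of signal was fitted against the DMSO baseline.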

[11] = read-out: TIMP metallopeptidase inhibitor 2 (TIMP2), TIMP2 (gene 7077); assay: BSK_KF3CT_TIMP2: BioMAP Diversity Plus: KF3CT Assay for TIMP metallopeptidase inhibitor 2 (TIMP2) Biomarker Activity (AID 2283071); conditions: primary human keratinocytes with fibroblasts; actives raise or lower the signal
Outline: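 Measurements come from ELISA detection of TIMP-2 at 24 hours in a dosed human keratinocyte and foreskin fibroblast co-culture. DMSO serves as negative control and baseline.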

[12] = read-out: Transforming growth factor beta 1 (TGFb1), TGFB1 (gene 7040); assay: BSK_KF3CT_TGFb1: BioMAP Diversity Plus: KF3CT Assay for Transforming growth factor beta 1 (TGFb1) Biomarker Activity (AID 2283072); conditions: primary human keratinocytes with fibroblasts; actives raise or lower the signal
Outline: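 TGF-b1 ELISA on a 24 h dosed co-culture of human keratinocytes and foreskin fibroblasts; cytotoxicity tracked in parallel cultures by SRB staining.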

[13] = read-out: C-C motif chemokine 2 (Homo sapiens) (UniProt P13500); assay: BSK_KF3CT_MCP1: BioMAP Diversity Plus: KF3CT Assay for Monocyte Chemoattractant Protein 1 (MCP1/CCL2) Biomarker Activity (AID 2283073); conditions: primary human keratinocytes with fibroblasts; actives raise or lower the signal
Outline: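 KF3CT skin co-culture (keratinocytes/foreskin fibroblasts), 24 h post-dose; MCP-1 by ELISA; gain/loss of signal fit bidirectionally vs DMSO baseline.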

[14] = read-out: Matrix Metallopeptidase 9 (MMP9), MMP9 (gene 4318); assay: BSK_KF3CT_MMP9: BioMAP Diversity Plus: KF3CT Assay for Matrix Metallopeptidase 9 (MMP9) Biomarker Activity (AID 2283074); conditions: primary human keratinocytes with fibroblasts; actives raise or lower the signal;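 for AC50: MMP9 protein level quantified by ELISA in the co-culture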
Outline: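 MMP-9 quantified by ELISA after 24 h chemical treatment of primary human skin keratinocyte/fibroblast co-cultures; gain or loss fitted against DMSO, with parallel SRB staining (0.1% SRB, 560 nm) for overt cytotoxicity.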

[15] = read-out: urokinase plasminogen activator (uPA), PLAU (gene 5328); assay: BSK_KF3CT_uPA: BioMAP Diversity Plus: KF3CT Assay for urokinase plasminogen activator (uPA) Biomarker Activity (AID 2283075); conditions: primary human keratinocytes with fibroblasts; actives raise or lower the signal
Outline: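 ELISA read-out of uPA 24 h after dosing human skin keratinocytes co-cultured with foreskin fibroblasts. Signal change fitted both ways relative to DMSO; sulforhodamine B on parallel cultures marks overt cytotoxicity.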

CD40, CD40 (gene 958) = assay: BSK_LPS_CD40: BioMAP Diversity Plus: LPS Assay for CD40 Biomarker Activity (AID 2283076); conditions: primary human HUVEC with PBMC; actives raise or lower the signal
Outline: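 ELISA readout of CD40 in HUVEC/PBMC co-culture (BSK_LPS system), 24 h post-dosing; bidirectional curve fit, DMSO baseline; parallel SRB total-protein staining for cytotoxicity.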

[16] = read-out: E-selectin (Homo sapiens) (UniProt P16581); assay: BSK_LPS_Eselectin: BioMAP Diversity Plus: LPS Assay for Eselectin Biomarker Activity (AID 2283077); conditions: primary human HUVEC with PBMC; actives raise or lower the signal
Outline: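 ELISA readout of E-selectin, 24 h post-dose, HUVEC + PBMC co-culture (LPS system). Gain or loss of signal vs DMSO baseline, bidirectional fit.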

[17] = read-out: Interleukin-8 (IL8), CXCL8 (gene 3576); assay: BSK_LPS_IL8: BioMAP Diversity Plus: LPS Assay for Interleukin-8 (IL8) Biomarker Activity (AID 2283078); conditions: primary human HUVEC with PBMC; actives raise or lower the signal
Outline: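 HUVEC + PBMC co-culture, LPS-activated; test chemicals dosed, IL-8 read by ELISA at 24 h. Bidirectional curve fit vs DMSO baseline (gain or loss of signal).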

[18] = read-out: Interleukin-1 alpha (IL1a), IL1A (gene 3552); assay: BSK_LPS_IL1a: BioMAP Diversity Plus: LPS Assay for Interleukin-1 alpha (IL1a) Biomarker Activity (AID 2283080); conditions: primary human HUVEC with PBMC; actives raise or lower the signal
Outline: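 HUVEC/PBMC co-culture, LPS system; 24 h after dosing; IL-1a by ELISA; gain or loss of signal fitted bidirectionally vs DMSO baseline.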

[19] = BSK_LPS_SRB: Viability Assessment in the BioMAP Diversity Plus: LPS Assay (AID 2283079); conditions: primary human HUVEC with PBMC;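 note: total protein by sulforhodamine B absorbance as a cytotoxicity measure; measured one day after compound addition; fitted in both directions against DMSO so loss or gain of signal counts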
Outline: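 HUVEC + PBMC co-culture, LPS-stimulated; compound 24 h. 10% TCA fix, 0.1% SRB stain, A560. Bidirectional fit vs DMSO.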

Measured: AC50

E-selectin (Homo sapiens), sequence (P16581 whole entry, looked up): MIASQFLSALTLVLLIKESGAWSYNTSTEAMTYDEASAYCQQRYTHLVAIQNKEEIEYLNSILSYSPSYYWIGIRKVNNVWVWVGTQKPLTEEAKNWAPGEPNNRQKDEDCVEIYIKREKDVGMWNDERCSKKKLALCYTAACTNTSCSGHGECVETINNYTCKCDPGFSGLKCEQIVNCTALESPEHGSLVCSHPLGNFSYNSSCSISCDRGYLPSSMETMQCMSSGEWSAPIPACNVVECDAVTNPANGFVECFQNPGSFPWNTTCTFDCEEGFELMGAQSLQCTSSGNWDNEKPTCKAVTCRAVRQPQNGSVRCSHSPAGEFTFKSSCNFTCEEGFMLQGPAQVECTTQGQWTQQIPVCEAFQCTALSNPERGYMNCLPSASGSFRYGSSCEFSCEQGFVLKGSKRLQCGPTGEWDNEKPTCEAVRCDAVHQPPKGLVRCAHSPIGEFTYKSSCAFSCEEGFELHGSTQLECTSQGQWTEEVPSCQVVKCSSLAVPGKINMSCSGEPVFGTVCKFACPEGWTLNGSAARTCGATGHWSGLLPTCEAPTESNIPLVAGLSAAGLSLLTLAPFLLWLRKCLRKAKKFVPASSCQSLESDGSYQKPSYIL

NC(=O)c1nc(-c2cccc(-c3cc(F)ccc3OCC(F)(F)C(F)(F)F)c2)n[nH]1
active: [1] 36.4 µM | [2] 35.5 µM | [3] 35 µM | [4] 39.5 µM | [5] 35.1 µM | [6] 32.8 µM | [7] 35.2 µM | [8] 39.3 µM | [9] 37 µM | [10] 41.2 µM | [11] 35 µM | [12] 36.1 µM | [13] 34 µM | [14] 39.7 µM | [15] 43.1 µM | CD40, CD40 (gene 958) 22.6 µM | [16] 37.7 µM | [17] 33.7 µM | [18] 41.4 µM

CCCCCCCCCCCCO
inactive: CD40, CD40 (gene 958)
active: [1] 30.6 µM | [2] 36.4 µM | [3] 33.3 µM | [4] 31 µM | [5] 25.8 µM | [6] 29.7 µM | [7] 32.7 µM | [8] 37.7 µM | [9] 32.8 µM | [10] 30.6 µM | [11] 30 µM | [12] 30.9 µM | [13] 35 µM | [14] 33 µM | [15] 30.4 µM | [16] 19.8 µM | [19] 30.4 µM | [18] 36.3 µM

O=C(O)c1ccccc1C(=O)OCc1ccccc1
inactive: [1] | [2] | [3] | [4] | [5] | [6] | [7] | [8] | [9] | [10] | [11] | [12] | [13] | [14] | [15] | CD40, CD40 (gene 958) | [16] | [17] | [18]

O=C(O)c1ccccc1-n1cc(C(=O)O)c(=O)c2cc(Nc3c(F)cc(F)cc3Cl)c(Cl)cc21
inactive: [1] | [2] | [3] | [4] | [5] | [6] | [7] | [8] | [9] | [10] | [11] | [12] | [13] | [14] | [15] | CD40, CD40 (gene 958) | [16] | [17]

CN1C(=O)N(c2ccccc2Br)Cc2cnc(Nc3ccc4c(c3)OCC(CO)O4)nc21 (stereo not drawn)
inactive: [7]
active: [1] 19 µM | [2] 6.79 µM | [3] 22.2 µM | [4] 9.31 µM | [5] 34.1 µM | [6] 3.21 µM | [8] 21.6 µM | [9] 16.2 µM | [10] 10.4 µM | [11] 13.7 µM | [12] 15.3 µM | [13] 31 µM | [14] 6.07 µM | [15] 12.4 µM | CD40, CD40 (gene 958) 7.42 µM | [16] 7.07 µM | [17] 6.07 µM
